# An excerpt weighted towards active compounds, which were near 16% of everything screened.
# uPA generation: qHTS for Inhibitors of Cell Surface uPA Generation; AID 540303, 2011; Potency, µM (top dose mostly 38.3 µM), inactives show top-dose activity change, negative = inhibition, actives largely listed as inhibitors; cell surface uPA generation assay, qHTS; actives 0.31% (n = 330,000); active = well fitted inhibition curve with a large enough effect; inconclusive = small, poorly fitted or top-dose-only effect; inactive = no such curve, though single readings can be large or run the other way; tested in mouse RAW 264.7 cells; note: potency is the fitted concentration of half-maximal effect; % is set by controls: 0 for no effect and ±100 for the full control effect; nearly all actives have a fitted effect of over 55% in size
# TDP1 block: qHTS Assay for Inhibitors of Tyrosyl-DNA Phosphodiesterase (TDP1); Tyrosyl-DNA phosphodiesterase 1 (Homo sapiens), Q9NUW8; recombinant TDP1, AlphaScreen DNA substrate cleavage; Potency, µM (doses to about 130 µM), for the others: top-dose activity change, negative = inhibition, hits mostly inhibitors; actives 0.28% (n = 350,000); AID 485290, 2010; note: potency is the fitted concentration of half-maximal effect; % is set by controls: 0 for no effect and ±100 for the full control effect; nearly all actives have a fitted effect of over 40% in size
# Target sequence (Q9NUW8 whole entry, looked up): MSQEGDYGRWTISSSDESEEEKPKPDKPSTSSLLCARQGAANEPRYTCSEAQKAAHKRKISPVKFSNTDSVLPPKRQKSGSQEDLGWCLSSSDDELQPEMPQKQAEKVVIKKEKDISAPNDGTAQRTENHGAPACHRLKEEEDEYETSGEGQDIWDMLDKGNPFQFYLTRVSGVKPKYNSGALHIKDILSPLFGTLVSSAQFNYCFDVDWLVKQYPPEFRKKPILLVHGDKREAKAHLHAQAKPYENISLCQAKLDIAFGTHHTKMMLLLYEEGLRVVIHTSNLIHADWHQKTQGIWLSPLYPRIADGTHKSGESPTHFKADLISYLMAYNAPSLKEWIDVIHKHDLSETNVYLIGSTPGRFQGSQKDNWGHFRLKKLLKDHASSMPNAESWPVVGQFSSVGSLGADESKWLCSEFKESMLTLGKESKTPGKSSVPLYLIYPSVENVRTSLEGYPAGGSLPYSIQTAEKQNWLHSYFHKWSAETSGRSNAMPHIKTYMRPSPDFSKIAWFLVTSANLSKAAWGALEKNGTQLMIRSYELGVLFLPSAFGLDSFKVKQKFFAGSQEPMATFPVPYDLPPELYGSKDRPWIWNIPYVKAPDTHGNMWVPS
#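 Enzyme-compound mixtures sat 15 min at room temperature, followed by a 5 min reaction with 15 nM final substrate and 10 min with AlphaScreen beads. Recombinant human Tdp1 was used at 1 nM final.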
# DT40 TDP1 CPT: qHTS for Inhibitors of human tyrosyl-DNA phosphodiesterase 1 (TDP1): qHTS in cells in presence of CPT | AID 686979, 2013 | actives 12% (n = 420,000) | chicken DT40 Tdp1-/-;hTDP1 cells + 20 nM CPT, ATP luminescence, 48 h | Potency, µM (top dose mostly 46.2 µM), for inactives: at the highest dose activity change, negative = growth inhibition, most hits filed as inhibitors; note: potency is the fitted concentration of half-maximal effect; % is set by controls: 0 for no effect and ±100 for the full control effect; nearly all actives have a fitted effect of over 55% in size
#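 Chicken DT40 Tdp1-/- cells stably complemented with human TDP1 were seeded at 400 cells/well in medium containing 20 nM camptothecin, exposed to pin-transferred compounds, and grown at 37 °C for at least 48 hr. Viability was read as ATP luminescence.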
# miR-21 reporter: qHTS Assay for Modulators of miRNAs and/orActivators of miR-21 | AID 2288, 2010 | 340,000 tested, under 10 active | Potency, µM (titrated, usually from 38.3 µM), for the others: at the top dose activity change, positive = activation, usual class: activators | HeLa miR-21 FLuc reporter, luciferase, 48 h;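 note: % of control where 0% means no effect; miR-21 action dims this reporter so a rising signal means less miR-21 action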
#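 Using DMEM plus 10% FBS, HeLa miR-21-FLuc cells are incubated with test compounds (final up to about 40uM) for 48 hours; firefly luciferase signal is then imaged following reagent-mediated lysis.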
# DT40 TDP1 no CPT: qHTS for Inhibitors of human tyrosyl-DNA phosphodiesterase 1 (TDP1): qHTS in cells in absence of CPT | Potency, µM (highest dose often 46.2 µM), inactives show top-dose activity change, negative = growth inhibition, usual class: inhibitors | DT40 Tdp1-/- hTDP1 cells, no CPT, ATP luminescence, 48 h | actives 15% (n = 420,000); note: potency is the fitted concentration of half-maximal effect; % is set by controls: 0 for no effect and ±100 for the full control effect; nearly all actives have a fitted effect of over 55% in size
#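 Camptothecin absent (DMSO only). Human TDP1-complemented DT40 knockout cells, 400 cells/well, 37 °C for minimum 48 hr; ATP measured via CellTiter-Glo, 30 min dark incubation, luminescence.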
# * marks the source's active call; other numbers are inactive results; ? = inconclusive; . = no result shown; [ ] = dose if it differs, or a comment. Unless noted, calls come from the whole dose curve; as a rule, active = well fitted curve in the direction sought with a large enough effect; inconclusive = small, poorly fitted or top-dose-only effect, or another doubt; inactive = no such curve, though single readings can be large; an effect the other way counts as inactive or inconclusive.
SMILES,uPA generation,TDP1 block,DT40 TDP1 CPT,miR-21 reporter,DT40 TDP1 no CPT
N#CCCN(C(=O)c1ccc2c(=O)n3c(nc2c1)CCCCC3)c1ccccc1,-1%,1%,?,-8%,-10%
CCCCOc1ccc(C(O)(CCC)CCN2CCOCC2)cc1 (configuration not stated),1%,3%,21µM*,7%,16µM*
COc1ccccc1CNC(=O)CC(NS(=O)(=O)c1ccc(C)cc1)c1ccco1 (configuration not stated),0%,7%,?,1%,?
COc1ccc2c(c1OC)C(=O)N1c3ccccc3C(=O)OC21 (configuration not stated),.,3%,-4%[9.04 µM],.,3%[9.04 µM]
Oc1ccc(/C=N/Nc2ccc(Cl)nn2)c(O)c1O,?,.,?,-2%,21µM*
Cc1cc(C)c2sc(N(CCCN(C)C)C(=O)c3ccc(S(=O)(=O)N4CCCc5ccccc54)cc3)nc2c1,?,11%,10µM*,.,9.2µM*
COc1cccc(OC)c1-c1nnc(-c2cn(C)c3ccccc23)o1,1%,6%,?,-19%,?
CN(CC(=O)NNC(=O)CCNS(=O)(=O)c1ccccc1)S(=O)(=O)c1ccc(Cl)cc1,13%,-17%,-15%,.,-7%
COc1ccc(-n2c(CNc3ccc(C)cc3)nnc2SCC(=O)Nc2nc(-c3ccccc3)cs2)cc1,.,2%,5.6µM*,1%,10µM*
Cc1ccccc1C(=O)Nc1ccc(Br)cn1,?,1%,9.2µM*,1%,21µM*
CC(=O)Nc1ccc(-c2ccnc3c2CC(C(=O)NCC2CCOCC2)O3)cc1 (configuration not stated),.,.,4.6µM*,.,4.1µM*
CN(c1ccccc1)S(=O)(=O)c1ccccc1Br,-47%,-8%,?,.,?
c1ccc(Nc2nc3ccccc3n3nnnc23)cc1,-19%,.,?,-23%,?
Cc1cc(N2CCOCC2)nc(NCc2ccccc2)n1,-21%,5%,21µM*,2%,13µM*
CC(NC(=O)C1CCN(Cc2ccc(Oc3ccccc3)cc2)CC1)c1cccc2ccccc12 (configuration not stated),.,.,23µM*,.,15µM*
CC12CCC3c4ccc(O)cc4CCC3C1CCC2=O (configuration not stated),?,12%[56.1 µM],0%,.,0%
COc1ccccc1Nc1ccc(NC(=O)c2cccc([N+](=O)[O-])c2C)cc1,8%,.,?,16%,18µM*
CCOC(=O)C1(Cc2ccccc2)CCCN(C(=O)C=C(C)C)C1 (configuration not stated),0%,.,?,-48%,-51%
COc1ccc([N+](=O)[O-])cc1NC(=O)C(C)Sc1ccccc1 (configuration not stated),-3%,4%,?,1%,?
Cc1cc(NC(=O)CCCN2C(=O)c3cccnc3C2=O)no1,4%,7%,21µM*,2%,26µM*
COc1ccc(C(=O)Nc2cc([N+](=O)[O-])ccc2N2CCCC2)cc1,9%,5%,7%,-1%,-13%
Cc1ccc(Cl)cc1-n1ncc2c(NC3CCCCC3)ncnc21,.,13%,9.2µM*,16%,15µM*
CC1CC(C)CN(c2ncc3c(n2)CC(c2ccccc2Cl)CC3=O)C1 (configuration not stated),6%,0%,?,-1%,21µM*
O=C(NC1=NCCS1)c1ccc(Cl)c(S(=O)(=O)N2CCc3ccccc32)c1,2%,5%,?,9%,?
COC(=O)c1ccc(N2CCCCC2)c(NC(=O)c2ccco2)c1,-10%,.,?,15%,23µM*
SMILES,uPA generation,TDP1 block,DT40 TDP1 CPT,miR-21 reporter,DT40 TDP1 no CPT
COCCCNC(=O)c1c(N)n(-c2ccc(S(N)(=O)=O)cc2)c2nc3ccccc3nc12,13%,5%,-12%,-16%,-16%
COc1ccc(CC(=O)NCc2ccc3c(c2)CCN3C(C)=O)cc1OC,.,5%,12%,-2%,-21%
CCCCCCc1ccc(N2C[C@H](C)[C@@H](CC(=O)NCc3ccccc3)C2=O)cc1,5%,.,?,-8%,?
CC(=O)c1ccc(N=Nc2ccc(N)cc2)cc1,4µM*,-3%,?,0%,?
COc1ccccc1NC(=O)CN1CCN(CC(=O)Nc2ccc3c(c2)OCO3)CC1,-3%,5%,?,4%,?
O=C(NNC(=O)c1ccccc1OCc1ccccc1)c1ccccc1O,-1%,1%,5.8µM*,20%,3.7µM*
COc1ccc(OC)c(N(CC(=O)NCCSCc2ccco2)S(=O)(=O)c2ccccc2)c1,3%,.,?,4%,15µM*
CCOC(=O)C1CCN(C(=O)C2CCCN(S(=O)(=O)c3ccc(OCC)c(Cl)c3)C2)CC1 (configuration not stated),-2%,-11%,6.5µM*,.,5.8µM*
Cc1ccc(/C=N/N(C)S(=O)(=O)c2ccc(C)cc2)cc1,-6%,.,23µM*,9%,21µM*
COc1cc(C2c3c(-c4ccccc4O)n[nH]c3C(=O)N2Cc2ccncc2)ccc1O (configuration not stated),.,2%,-6%,-3%,-7%
Cc1ccc(S(=O)(=O)N[C@@H](Cc2ccccc2)C(=O)CCl)cc1,5µM*,-4%[56.1 µM],2.6µM*,?,5.2µM*
CCN(CC)S(=O)(=O)c1ccc2nc(SC)sc2c1,.,-3%,-4%,-5%,-12%
O=C(CCC(=O)N1CCN(c2ccccc2F)CC1)N1CCN(c2ccccc2)CC1,-20%,.,?,13%,-29%
CCN1C(=O)[C@@H]2[C@@H](c3ccc(-c4ccc(F)cc4)cc3)N3CCC[C@@]3(C(=O)OC)[C@@H]2C1=O,-2%,10%,?,.,?
CCN1CCN(Cc2c(O)ccc3cc(-c4ccc(OC)cc4)c(=O)oc23)CC1,.,3%,?,-37%,?
NCCC[C@@H](CC(=O)N[C@@H]1CCCC[C@H]1C(=O)N[C@H](CC(=O)N[C@@H](CCC(=O)O)CC(=O)O)Cc1c[nH]c2ccccc12)NC(=O)C[C@H](CO)NC(=O)[C@@H]1CCCC[C@H]1N,.,4%,.,.,.
CC(C)(C)C(=O)Nc1cc(S(=O)(=O)N2CCCCC2)ccc1N1CCCCC1,1%,3%,16µM*,0%,23µM*
Cn1c(=O)c2nc(SCC(=O)Nc3cc(Cl)ccc3Cl)n(C)c2n(C)c1=O,.,-5%,?,5%,?
O=S(=O)(NC1c2cccc3cccc(c23)C1N1CCNCC1)c1ccc(Cl)cc1 (configuration not stated),-7%,0%,13µM*,?,12µM*
O=C(CN1CCN(Cc2ccccc2)CC1)Nc1ccc(S(=O)(=O)N2CCOCC2)cc1,3%,1%,?,-4%,?
CCC(=O)NC(c1ccccc1)c1c(O)ccc2ccccc12 (configuration not stated),5%,.,-17%,-2%,1%
CCc1cccc(CC)c1NC(=O)COC(=O)c1ccccc1-c1nc2ccccc2s1,-3%,0%,21µM*,-6%,16µM*

# Screens: PubChem, National Center for Advancing Translational Sciences (NCATS)
